Measurements published in PubChem BioAssay (NCI).
Compounds without any hit were thinned out: in the full panel of roughly 83,000, 20% have a hit.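 Each cell line was grown in a 96-well plate and treated with one concentration of compound for 48 hours. Values below 10 were considered active.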 Values without a mark were called inactive. Calls of active or inactive are those of the source.

What follows are molecules tested on SN12C renal (assay: NCI-60 one-dose screen, 48 h (100 = growth as untreated, 0 = no growth, -100 = all killed)). Settings: 10 µM unless noted.
Procedure: Growth inhibition of the SN12C human tumor cell line is measured as a screen for anti-cancer activity. Cells are grown in 96 well plates and exposed to the test compound for 48 hours. Compounds are tested at a single concentration, which is 10^-5 M for most compounds. The reported endpoint is percent growth (GI% or GIPRCNT), where numbers from 0 - 100% represent growth inhibition, and numbers from -100% - 0 represent cell death. For example, a value of 40 represents 60% growth inhibition. A value of 0 means no net growth occurred over the course of the experiment. A value of -40 indicates 40% of cells at the beginning of the experiment died by the end of the experiment. A value of -100 means all cells are dead at the end of the experiment.
NCI-60 Human Tumor Cell Lines Screen was performed using the standard one-dose NCI protocol, which is described in more detail at https://dtp.cancer.gov/discovery_development/nci-60/default.htm.
Compounds with GIPRCNT values below 10 were considered active. Activity score was based on GIPRCNT using the following formula: […]
Score is 0 for GIPRCNT values of 100 or above, 50 for GIPRCNT values of 0, and 100 for GIPRCNT values of -100.

Q: For `c1ccc(-c2nc(N3CCOCC3)c3c4c(sc3n2)CCCCCC4)nc1`, which growth is on record?
A: 65.2%

Q: With `Cc1ccc2nc(NC(=O)CSC(=S)N3CCN(Cc4ccccc4)CC3)sc2c1` as the molecule, how does the growth read?
A: -1% (active)

Q: `Brc1ccc(SCN(CSc2ccc(Br)cc2)Cc2ccccc2)cc1` was tested. Which growth did it give?
A: 27.3%

Q: `O=C1C(N2CCOCC2)=Cc2cccc3cccc1c23` was tested. Which growth did it give?
A: 106%

Q: For `N#Cc1c(O)c2c(c(O)c1C#N)C(=O)c1ccccc1C2=O`, which growth is on record?
A: 0.389% (active)

Q: Which growth does the source give for `COc1cc(/C=N/NC(=O)c2cnn3c2NC(c2ccccc2)C3)cc(OC)c1OC` (stereo not given) here?
A: 87.4%

Q: With `O=S(=O)(Nc1ccc(Cl)c(Cl)c1)c1ccc(-c2cnc(C3CC3)o2)cc1` as the molecule, how does the growth read?
A: 41.2%

Q: With `O=c1[nH]c(-c2ccccn2)nc2sc3c(c12)CCCCCC3` as the molecule, how does the growth read?
A: 50.5%

Q: `O=C1c2c(c3c4cc(Br)ccc4[nH]c3c3ccc4ccccc4c23)C(=O)N1O` was tested. Which growth did it give?
A: 92.2%

Q: With `CC(C)(C)[Si](C)(C)OC1[C@@H](CNC(=O)NC(=O)CCl)O[C@@H](n2cnc3c(N)ncnc32)[C@H]1O[Si](C)(C)C(C)(C)C` (stereo not given in full) as the molecule, how does the growth read?
A: -81.9% (active)

Q: With `COc1c(Cl)ccc2c(-c3nc4cc(Cl)c(F)cc4s3)cc(=O)oc12` as the molecule, how does the growth read?
A: 96.3%

Q: Which growth does the source give for `Cc1nc2cc(Nc3nc(Nc4ccc(F)cc4)nc(-c4ccc(Cl)cc4)n3)ccc2n1Cc1ccccc1` here?
A: 77.1%

Q: For `COC(=O)c1c2c(c(C)[n+]([O-])c1C)C(=O)C=C(NCc1ccc(F)cc1)C2=O`, which growth is on record?
A: -88.8% (active)

Q: Which growth does the source give for `CC(=O)N(CC(O)CO)c1c(I)c(C(=O)NCCO)c(I)c(C(=O)NCC(O)CO)c1I` (stereo not given) here?
A: 98.9%

Q: `COc1cc(C(=O)N(C(C)C)C2CCCCC2)cc(OC)c1OC` was tested. Which growth did it give?
A: 96.3%

Q: With `CCOC(=O)C1=C(C)N2C(=NC3=C(CCCC/C3=C\c3ccccc3)C2c2ccccc2)S1` (stereo not given) as the molecule, how does the growth read?
A: 101%

Q: How did the growth turn out when `O=[N+]([O-])c1cc2c(cc1Br)C1C(C3C2C(Cl)(Cl)C(Cl)=C(Cl)C3(Cl)Cl)C(Cl)(Cl)C(Cl)=C(Cl)C1(Cl)Cl` (stereo not given) was run?
A: 98.7%

Q: For `COc1ccc(-c2nc3sc(C)cn3c2/C=C/C(=O)c2cc(OC)c(OC)c(OC)c2)cc1`, which growth is on record?
A: 59.5%

Q: For `COc1ccc(/C=C2\Oc3cc(C)c(Cl)cc3C2=O)cc1OC`, which growth is on record?
A: 95%

Q: How did the growth turn out when `O=c1c2c(=NCCN3CCCC3)cc3c(=O)n(CCCN4CCOCC4)c(=O)c4c(-c5ccc(CN6CCCC6)cc5)cc(c(O)n1CCCN1CCOCC1)c2c4-3` was run?
A: -25.5% (active)

Q: For `COc1cccc(C2CC(=O)Nc3cc4c(cc32)CCC4)c1OC` (stereo not given), which growth is on record?
A: 77.2%

Q: For `O=c1c2c(=NCCN3CCCC3)cc3c(=O)n(CCCN4CCOCC4)c(=O)c4ccc(c(O)n1CCCN1CCOCC1)c2c4-3`, which growth is on record?
A: 4.69% (active)

Q: For `COc1ccc(-c2nc3sc(C)nn3c2-c2nc3cc(C)c(C)cc3[nH]2)cc1`, which growth is on record?
A: 87.5%

Q: `c1ccc2cc(-c3n(Cc4ccc5ccccc5n4)c4ccccc4[n+]3Cc3ccc4ccccc4n3)ccc2c1` was tested. Which growth did it give?
A: 0.451% (active)

Q: Which growth does the source give for `O=C(Nc1ccccc1O)c1ccc(NS(=O)(=O)c2cccc3cccnc23)cc1` here?
A: 61.2%

Q: `COc1ccc(/C=N/OCC(O)CN2CCC(O)CC2)cc1OC1CCCC1` (stereo not given) was tested. Which growth did it give?
A: 103%

Q: How did the growth turn out when `COc1cccc(C2C3=C(COC3=O)N(CCO)c3cc4c(cc32)CCC4)c1` (stereo not given) was run?
A: 19.5%

Q: With `Nc1nc(N)c(N=Nc2c(Br)cc(S(N)(=O)=O)cc2Br)c(N)n1` as the molecule, how does the growth read?
A: 103%

Q: `CCC(C)Oc1cc(/C=N/NC(=O)c2cnn3c2NC(c2ccccc2)C3)ccc1OC` (stereo not given) was tested. Which growth did it give?
A: 47%

Q: For `COc1ccc(C2=NOC(CC(=O)N(CCO)CCO)C2)cc1OC1CCCC1` (stereo not given), which growth is on record?
A: 104%

Q: For `COc1ccc(Sc2ccc3[nH]c(=O)nc(N)c3c2)cc1`, which growth is on record?
A: 101%

Q: How did the growth turn out when `CN(C)c1ccc(/C=C(\C#N)c2cc3ccccc3n2C)cc1` was run?
A: 38.7%

Q: How did the growth turn out when `Cc1nc2ccc(Cl)cc2n1C` was run?
A: 101%

Q: How did the growth turn out when `CCCCOC(=O)C1OC(Oc2ccc3c(C)cc(=O)oc3c2)[C@@H](OC(C)=O)C(OC(C)=O)C1OC(C)=O` (stereo not given in full) was run?
A: 99.6%

Q: Which growth does the source give for `CCCCCn1c(=N)n(CC(O)COc2cccc(C)c2)c2ccccc21` (stereo not given) here?
A: 12%

Q: For `O=C1NC(=S)S/C1=C\c1cccc([N+](=O)[O-])c1`, which growth is on record?
A: 94.1%

Q: With `CCCCCCCC/C=C\CCCCCCCCOc1cccc(CC(=O)NCC[N+]2(C)CCOCC2)c1` as the molecule, how does the growth read?
A: 81.5%

Q: `C=C(C)CCCC(C)CC#N` (stereo not given) was tested. Which growth did it give?
A: 103%

Q: With `Nc1nc2c(s1)CCc1c-2c(Br)n(Cc2ccccc2)c1Br` as the molecule, how does the growth read?
A: 87.7%

Q: `Cn1c2ccccc2c2nn(Cc3ccccc3)c(=O)nc21` was tested. Which growth did it give?
A: 107%
